Data: PubChem BioAssay (NCI)
Compounds without any hit were thinned out: in the full panel of roughly 83,000, 20% have a hit.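 Step 1: grow cells in 96-well plates. Step 2: add test compound at a single concentration. Step 3: incubate 48 h. Step 4: record percent growth.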 Values without a mark were called inactive. Calls of active or inactive are those of the source. Rule for the calls: active = growth percent below 10; inactive = the rest.

Columns and labels:
Test in all cases: NCI-60 one-dose screen, 48 h (100 = growth as untreated, 0 = no growth, -100 = all killed)
Details in all cases: 10 µM unless noted
NCI-H23 lung = system: NCI-H23 lung
NCI-H226 lung = system: NCI-H226 lung
NCI-H322M lung = system: NCI-H322M lung
HOP-62 NSCLC = system: HOP-62 NSCLC
HOP-92 NSCLC = system: HOP-92 NSCLC
NCI-H522 lung = system: NCI-H522 lung
A549/ATCC NSCLC = system: A549/ATCC NSCLC
786-0 renal = system: 786-0 renal
COLO 205 colon = system: COLO 205 colon
DU-145 prostate = system: DU-145 prostate
K-562 leukemia = system: K-562 leukemia
MALME-3M melanoma = system: MALME-3M melanoma
MDA-MB-231 breast = system: MDA-MB-231 breast
RXF 393 renal = system: RXF 393 renal
SF-268 CNS = system: SF-268 CNS
SF-295 CNS = system: SF-295 CNS
SF-539 CNS = system: SF-539 CNS
UACC-257 melanoma = system: UACC-257 melanoma
M14 melanoma = system: M14 melanoma
NCI-H460 lung = system: NCI-H460 lung

| SMILES | growth (NCI-H23 lung) | growth (NCI-H226 lung) | growth (NCI-H322M lung) | growth (HOP-62 NSCLC) | growth (HOP-92 NSCLC) | growth (NCI-H522 lung) | growth (A549/ATCC NSCLC) | growth (786-0 renal) | growth (COLO 205 colon) | growth (DU-145 prostate) | growth (K-562 leukemia) | growth (MALME-3M melanoma) | growth (MDA-MB-231 breast) | growth (RXF 393 renal) | growth (SF-268 CNS) | growth (SF-295 CNS) | growth (SF-539 CNS) | growth (UACC-257 melanoma) | growth (M14 melanoma) | growth (NCI-H460 lung) |
| --- | --- | --- | --- | --- | --- | --- | --- | --- | --- | --- | --- | --- | --- | --- | --- | --- | --- | --- | --- | --- |
| N#Cc1c(-c2ccc(Cl)cc2)nc(NN=Cc2ccc[nH]2)nc1N1CCOCC1 | 92.4% | 61.8% | 95.4% | 41.6% | 68.9% | 8.32% (active) | 54.4% | 23.9% | 81.6% | 84.2% | 44.2% | 88.9% | 79.7% | 63.1% | 46.2% | 58.4% | 33.4% | 101% | 105% | – |
| O=C(NCCCCCCNC(=O)OCc1ccc2c(Cl)cc(Cl)c(O)c2n1)OCc1ccc2c(Cl)cc(Cl)c(O)c2n1 | -69.2% (active) | 1.25% (active) | 43.6% | -42.5% (active) | -60.1% (active) | -57.4% (active) | -39.6% (active) | -63.1% (active) | -82.5% (active) | -50.4% (active) | 1.59% (active) | -84.5% (active) | -92.7% (active) | -87% (active) | -50.7% (active) | 32.4% | -97.1% (active) | -29.3% (active) | -38.7% (active) | – |
| Nc1cc(-c2ccc(Cl)cc2)nn1-c1nnc(/C=C/c2ccco2)c(=O)[nH]1 | 58.8% | 47.4% | 24.4% | 71.3% | 60.3% | 74.9% | 37.3% | 46.9% | 72.6% | 63.3% | 41.7% | 72.5% | 74.2% | 67.8% | 52.5% | 9.9% (active) | 55.4% | 69.6% | 57.4% | – |
| CCOC(=O)c1nnn(-c2no[n+]([O-])c2-c2ccc(OC)cc2)c1COc1cccc2cccnc12 | 31.6% | 8.91% (active) | 98.8% | 30.6% | 17.6% | – | 71.9% | 25.8% | -25% (active) | 11.8% | 11.9% | 68.6% | 17% | 22.5% | 21.8% | 33.4% | -3.16% (active) | 59.1% | 12.4% | 8.47% (active) |
| CC12OC(CC(O)C1O)n1c3ccccc3c3c4c(c5c6ccccc6n2c5c31)C(=O)N(CCN1CCCC1)C4=O (stereo not given) | 14.3% | 2.49% (active) | 28.5% | 2.4% (active) | 34.1% | -0.973% (active) | 1.98% (active) | 14.5% | 14.4% | 3.68% (active) | 4.59% (active) | 13.2% | 56.9% | 21.1% | 29% | 2.23% (active) | 22.8% | 24.5% | 19% | – |
| O=Nc1ccc(NC(=O)Nc2ccc([N+](=O)[O-])cc2)cc1 | 87.5% | 99.6% | 103% | 110% | 56.5% | 78.8% | 95.6% | 86.5% | 116% | 113% | 58.8% | 102% | 87% | 119% | 104% | 98.1% | 101% | 104% | 102% | – |
| Cc1c(O)cc(-c2cnc(N/N=C/c3ccccc3)s2)c(O)c1C | 97.7% | 92.4% | 97.6% | 107% | 92.6% | – | 94.1% | 117% | 111% | 105% | 89.9% | 107% | 101% | 102% | 91.6% | 103% | 100% | 95.5% | 95.9% | 102% |
| C=C(C)[C@@H]1CC[C@]2(C)[C@H](C=CC3=C4C[C@@](C)(CO)CC[C@]4(C)CC[C@]32C)[C@@]1(C)CCCN | -37.1% (active) | 90.8% | -14.3% (active) | -54.9% (active) | -52.9% (active) | -43.1% (active) | -62.2% (active) | -97.3% (active) | -64.4% (active) | -72.7% (active) | 0.273% (active) | -45.2% (active) | -75.7% (active) | -69.5% (active) | -55.8% (active) | 73.3% | -90% (active) | -60.4% (active) | -66.2% (active) | – |
| Nc1nc(N(Cc2ccccc2)c2ccccc2)c2cn[nH]c2n1 | 81.7% | 98.3% | 94.2% | 70% | 62.1% | 90.1% | 71.4% | 72.3% | 58.8% | 88.2% | 23.9% | 62.8% | 62.1% | 67.6% | 73.8% | 51.5% | 68.8% | 99.7% | 33.5% | – |
| CC(O)CNC(Cc1ccccc1)c1ccc2c(c1)OCO2 (stereo not given) | 98.5% | 90% | 93.6% | 60.9% | 67.2% | – | 84.6% | 83% | 71.4% | 107% | 90.5% | 91% | 99.5% | 110% | 95.9% | 88.8% | 87.4% | 103% | 80.4% | 103% |
| COc1ccc(Oc2ccc(/C=C/C(=O)c3cc4ccccc4oc3=O)cc2)cc1 | 81% | 92.2% | 84.5% | 85.6% | 58.2% | – | 95.2% | 108% | 120% | 101% | 78.7% | 94.2% | 76% | 100% | 80.9% | 104% | 92.5% | 93.3% | 90.5% | 102% |
| O=C(Nc1ccc(Nc2ccncc2)cc1)c1ccc(Nc2ccnc3ccc([N+](=O)[O-])cc23)cc1 | 86.9% | 89.8% | 116% | 113% | 87.7% | 102% | 94.7% | 99.2% | 131% | 103% | 80.5% | 114% | 80.5% | 116% | 97.6% | 106% | 85.5% | 101% | 108% | – |
| Cc1ccc(NC(=O)c2cc3ccccc3cc2O)c(C)c1 | 71.9% | 86.6% | 94.4% | 89.3% | 36.4% | – | 106% | 84.7% | 78.5% | 96.3% | 63.6% | 69.8% | 97.8% | 113% | 102% | 94.1% | 78.7% | 86.3% | 86.9% | 79.9% |
| COc1cc(/C=C2\C(=O)N(CCCOc3cc(O)c4c(=O)cc(-c5ccccc5)oc4c3)c3ccccc32)cc(OC)c1O | 87.9% | 94.5% | 89.9% | 71.7% | 72.1% | – | 74.5% | 92.8% | 82.6% | 86.2% | 21.2% | 78.5% | 97.5% | 91.6% | 78.5% | 101% | 80.7% | 90.9% | 57.1% | 89.4% |
| O=C1c2cccnc2C(=O)c2c1c(C(=O)OCCc1ccccn1)c1ccccn21 | -55.8% (active) | -50.1% (active) | -53.3% (active) | -79% (active) | 15.1% | – | -65.9% (active) | -63.2% (active) | -62.3% (active) | -87.9% (active) | -2.55% (active) | -57.5% (active) | 5.98% (active) | -46.6% (active) | -1.63% (active) | -50.9% (active) | -57.2% (active) | -53.2% (active) | -70.5% (active) | -71% (active) |
